Measured values reported in the supplement of paper PMC7726561.

Biological target: HLA-C*04:01
Assay: thermal melting temperature (Tm) of peptide-HLA complex; higher = more thermostable pHLA complex
Method: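 Endogenous HLA-C*04:01 ligands were detected in the thermostability assays of both the C1R-A*02:01 and C1R-B*07:02 lines. Lysates were heated 10 min at 37-73 °C and pHLA immunoprecipitated with W6/32. Peptides were quantified by DIA-MS and Tm was taken from a logistic sigmoid fit.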

| Sequence | thermal melting temperature (C1R-A*02:01) [°C] | thermal melting temperature (C1R-B*07:02) [°C] |
| --- | --- | --- |
| TFDVAPSRLDF | 60.1 | 62.2 |
| VYDPSLKTLL | 52.3 | 52.4 |
| VFDPVTKL | 48.3 | 48.6 |
| QYDEAVAQF | 56.7 | 59.2 |
| NFDNILNSF | 56.8 | 58.7 |
| HYDPATEEF | 60.2 | 58.2 |
| IYDVQHANL | 50.7 | 53 |
| VLDDKDYFL | 57 | 42.4 |
| TFDSTIHF | 55.9 | 58 |
| YFDDLKGEM | 57.9 | 59.4 |
| MFDKDVVML | 48.9 | 54.6 |
| AHDVDPIEL | 45.7 | 46.9 |
| IFDQSGTYL | 53.4 | 56.4 |
| FWDPSVNLF | 53.7 | 52.4 |
| IFDRVLTEL | 51.3 | 54.7 |
| NFDDIKNGL | 52.1 | 50.4 |
| IYDEVVKL | 54.3 | 51.6 |
| FYDLYGGEKF | 48.8 | 48.5 |
| NYDEHISNF | 44.8 | 48.9 |
| SFDTGFTSF | 48.1 | 46.1 |
| FFEEFGKL | 44.3 | 46.5 |
| SFDSALQSV | 56.4 | 60.7 |
| RFDESMQVF | 55.9 | 58.5 |
| FYEPQKGSIYL | 60.5 | 62.1 |

| Sequence | thermal melting temperature (C1R-A*02:01) [°C] | thermal melting temperature (C1R-B*07:02) [°C] |
| --- | --- | --- |
| FLDLTEQEF | 59.8 | 60.6 |
| VFPKEPVEL | 52.4 | 52.2 |
| TFDVSILTI | 44.9 | 47.2 |
| MPDDLLTTL | 53.1 | 63.4 |
| LFDDIDHNM | 52.6 | 53.7 |
| AFDLSQVLF | 56.1 | 56.5 |
| LYDLVTEKM | 56.2 | 60.7 |
| SYDPTIENTF | 54.9 | 58.1 |
| LFDLGGQYL | 48.8 | 44.5 |
| SFDLLPREF | 54.7 | 55.9 |
| VFDTAIAHL | 59 | 58.7 |
| TYDLQESNV | 57.5 | 55.5 |
| AWDKEPVLV | 57.8 | 57.6 |
| TFDPMTRQI | 54.1 | 57 |
| KFDPVGEIL | 55.9 | 54.9 |
| AWEERETIL | 57.8 | 56.3 |
| IFDGNVAHI | 59.7 | 59 |
| VFDKTLAEL | 58.9 | 59.1 |
| VFDVTAPNTF | 56.1 | 61.1 |
| SWDIVVQRV | 46.9 | 49 |
| HYDEQQNFF | 53.5 | 53.3 |
| TFDLTVVSY | 53.5 | 61.8 |
| SFDPSRTF | 53.7 | 52.8 |
